Experimental data published in PubChem BioAssay (EPA / NIEHS).
The source made the active and inactive calls. Rule for the calls: active = hit-call score of the fitted dose curve at least 0.9, where 1 is the maximum; inactive = score below 0.9.

Assays:
[1] = BSK_3C_SRB: Viability Assessment in the BioMAP Diversity Plus: 3C Assay (AID 2283023); conditions: primary human endothelial cells (HUVEC);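 note: fitted both ways against DMSO so a hit may be signal rise or drop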
Procedure, shortened: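 Overt cytotoxicity is gauged in parallel confluent HUVEC cultures by SRB total-protein staining at the time of biomarker measurement, 24 h after dosing. Gain or loss of signal is fitted versus DMSO.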

[2] = read-out: Matrix Metallopeptidase 1 (MMP1), MMP1 (gene 4312); assay: BSK_BE3C_MMP1: BioMAP Diversity Plus: BE3C Assay for Matrix Metallopeptidase 1 (MMP1) Biomarker Activity (AID 2283024); conditions: primary human bronchial epithelial cells; actives raise or lower the signal
Procedure, shortened: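 ELISA read-out of MMP1 in human lung bronchial epithelial primary cultures, 24 h post-dose; bidirectional curve fit vs DMSO baseline, gain or loss of signal scored.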

[3] = BSK_3C_Vis: BioMAP Diversity Plus: 3C Assay for Morphology Visualization (AID 2283025); conditions: primary human endothelial cells (HUVEC);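 note: fitted both ways so gain or loss versus DMSO counts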;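 for AC50: light microscopy image of cell morphology used as background control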
Procedure, shortened: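 HUVEC, 3C system; light microscopy of morphology at 24 h post-dose. Bidirectional fit vs DMSO baseline. Secondary readout, background-control function.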

[4] = read-out: Pselectin, SELP (gene 6403); assay: BSK_4H_Pselectin: BioMAP Diversity Plus: 4H Assay for Pselectin Biomarker Activity (AID 2283026); conditions: primary human endothelial cells (HUVEC); actives raise or lower the signal
Procedure, shortened: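 HUVEC, 24 h chemical exposure; P-selectin read by ELISA. Bidirectional curve fit vs DMSO baseline; gain or loss of signal scored.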

[5] = BSK_4H_SRB: Viability Assessment in the BioMAP Diversity Plus: 4H Assay (AID 2283027); conditions: primary human endothelial cells (HUVEC);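 note: cells exposed to compound for 24 h before staining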;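 for AC50: curves fitted both ways versus DMSO so AC50 may be loss or gain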
Procedure, shortened: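 Cytotoxicity readout: sulforhodamine B (0.1%) staining of total protein after 10% TCA fixation, measured at 560 nm in human umbilical vein endothelium at 24 h. DMSO set the baseline; fitting was bidirectional.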

[6] = BSK_BE3C_SRB: Viability Assessment in the BioMAP Diversity Plus: BE3C Assay (AID 2283028); conditions: primary human bronchial epithelial cells;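 note: measured 24 h after chemical dosing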
Procedure, shortened: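 SRB total-protein staining (0.1%, after TCA fixation) of chemically dosed human bronchial epithelial primary cells at 24 h; DMSO serves as the negative control for bidirectional curve fitting.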

[7] = read-out: Thrombomodulin, THBD (gene 7056); assay: BSK_3C_Thrombomodulin: BioMAP Diversity Plus: 3C Assay for Thrombomodulin Biomarker Activity (AID 2283029); conditions: primary human endothelial cells (HUVEC); actives raise or lower the signal
Procedure, shortened: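 HUVEC, 3C conditions; compound 24 h; thrombomodulin by ELISA; bidirectional curve fit vs DMSO baseline; parallel SRB total-protein staining for cytotoxicity.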

[8] = read-out: Vascular endothelial growth factor receptor 2 (Homo sapiens) (UniProt P35968); assay: BSK_4H_VEGFRII: BioMAP Diversity Plus: 4H Assay for Vascular endothelial growth factor receptor 2 (VEGFR2) Biomarker Activity (AID 2283031); conditions: primary human endothelial cells (HUVEC); actives raise or lower the signal;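 for AC50: cell-surface VEGFR2 protein level quantified by ELISA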
Procedure, shortened: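 In this multiplexed HUVEC system, biomarker ELISA was performed after 24 h chemical exposure. Parallel SRB staining (TCA fixation, 560 nm) tracked cytotoxicity; DMSO served as baseline.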

[9] = read-out: Human Leukocyte Antigen - DR isotype (HLADR), HLA-DRA (gene 3122); assay: BSK_BE3C_HLADR: BioMAP Diversity Plus: BE3C Assay for Human Leukocyte Antigen - DR isotype (HLADR) Biomarker Activity (AID 2283032); conditions: primary human bronchial epithelial cells; actives raise or lower the signal
Procedure, shortened: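 Primary human bronchial epithelial cells (BE3C); 24 h chemical exposure; HLA-DR by ELISA; bidirectional curve fit vs DMSO baseline.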

[10] = read-out: Vascular cell adhesion molecule 1 (VCAM1), VCAM1 (gene 7412); assay: BSK_4H_VCAM1: BioMAP Diversity Plus: 4H Assay for Vascular cell adhesion molecule 1 (VCAM1) Biomarker Activity (AID 2283033); conditions: primary human endothelial cells (HUVEC); actives raise or lower the signal
Procedure, shortened: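 HUVEC, 24 h post-dose; VCAM-1 by ELISA. Bidirectional curve fit vs DMSO baseline. Parallel SRB total-protein stain (0.1% SRB after 10% TCA fixation, 560 nm) for cytotoxicity.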

[11] = read-out: Interferon-gamma inducible Protein 10 (IP10), CXCL10 (gene 3627); assay: BSK_BE3C_IP10: BioMAP Diversity Plus: BE3C Assay for Interferon-gamma inducible Protein 10 (IP10) Biomarker Activity (AID 2283034); conditions: primary human bronchial epithelial cells; actives raise or lower the signal
Procedure, shortened: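 ELISA readout of IP-10 in BE3C system: primary human bronchial epithelial cells, 24 h post-dosing; bidirectional curve fit vs DMSO baseline.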

[12] = read-out: Monokine induced gamma interferon (MIG), CXCL9 (gene 4283); assay: BSK_BE3C_MIG: BioMAP Diversity Plus: BE3C Assay for Monokine induced gamma interferon (MIG) Biomarker Activity (AID 2283035); conditions: primary human bronchial epithelial cells; actives raise or lower the signal
Procedure, shortened: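 hu bronchial epithelial 1° cells, 24 h cpd; MIG by ELISA; bidirectional fit, DMSO = baseline.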

[13] = read-out: Plasminogen activator inhibitor-1 (PAI1), SERPINE1 (gene 5054); assay: BSK_BE3C_PAI1: BioMAP Diversity Plus: BE3C Assay for Plasminogen activator inhibitor-1 (PAI1) Biomarker Activity (AID 2283037); conditions: primary human bronchial epithelial cells; actives raise or lower the signal
Procedure, shortened: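 ELISA read-out of PAI-1 from human bronchial epithelial primary cells, 24 h post-dosing; bidirectional curve fit vs DMSO baseline, gain or loss of signal scored.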

[14] = read-out: urokinase plasminogen activator (uPA), PLAU (gene 5328); assay: BSK_BE3C_uPA: BioMAP Diversity Plus: BE3C Assay for urokinase plasminogen activator (uPA) Biomarker Activity (AID 2283038); conditions: primary human bronchial epithelial cells; actives raise or lower the signal
Procedure, shortened: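 Using confluent primary human lung bronchial epithelial cultures, we dosed chemicals, waited 24 h, then ran a uPA ELISA, fitting bidirectionally against DMSO.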

[15] = read-out: Interleukin-6 (IL6), IL6 (gene 3569); assay: BSK_CASM3C_IL6: BioMAP Diversity Plus: CASM3C Assay for Interleukin-6 (IL6) Biomarker Activity for (AID 2283040); conditions: primary human coronary artery smooth muscle cells; actives raise or lower the signal
[16] = read-out: Tissue plasminogen activator (tPA), PLAT (gene 5327); assay: BSK_BE3C_tPA: BioMAP Diversity Plus: BE3C Assay for Tissue plasminogen activator (tPA) Biomarker Activity (AID 2283041); conditions: primary human bronchial epithelial cells; actives raise or lower the signal
Procedure, shortened: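 ELISA read-out of tPA on human primary bronchial epithelial cells, 24 h post-dosing; bidirectional fit vs DMSO negative control/baseline.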

[17] = read-out: Interleukin-8 (IL8), CXCL8 (gene 3576); assay: BSK_CASM3C_IL8: BioMAP Diversity Plus: CASM3C Assay for Interleukin-8 (IL8) Biomarker Activity (AID 2283042); conditions: primary human coronary artery smooth muscle cells; actives raise or lower the signal;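 note: IL-8 protein level quantified by ELISA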
[18] = read-out: Urokinase-type plasminogen activator receptor (uPAR), PLAUR (gene 5329); assay: BSK_4H_uPAR: BioMAP Diversity Plus: 4H Assay for Urokinase-type plasminogen activator receptor (uPAR) Biomarker Activity (AID 2283030); conditions: primary human endothelial cells (HUVEC); actives raise or lower the signal
Procedure, shortened: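 Endpoint derived via bidirectional curve fitting against DMSO baseline; readout was ELISA detection of uPAR on umbilical vein endothelial cells at 24 h post-treatment, with SRB-stained parallel cultures assessing cytotoxicity.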

[19] = read-out: Transforming growth factor beta 1 (TGFb1), TGFB1 (gene 7040); assay: BSK_BE3C_TGFb1: BioMAP Diversity Plus: BE3C Assay for Transforming growth factor beta 1 (TGFb1) Biomarker Activity (AID 2283036); conditions: primary human bronchial epithelial cells; actives raise or lower the signal
Procedure, shortened: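 Read-out: ELISA for TGF-b1 in primary human bronchial epithelial cultures, 24 h post-dose. Bidirectional curve fitting vs DMSO control; gain or loss of signal both scored.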

[20] = read-out: Urokinase-type plasminogen activator receptor (uPAR), PLAUR (gene 5329); assay: BSK_BE3C_uPAR: BioMAP Diversity Plus: BE3C Assay for Urokinase-type plasminogen activator receptor (uPAR) Biomarker Activity (AID 2283039); conditions: primary human bronchial epithelial cells; actives raise or lower the signal
Procedure, shortened: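 ELISA readout of uPAR on human lung primary bronchial epithelial cells, 24 h post-dosing. Bidirectional curve fit relative to DMSO vehicle baseline; gain or loss of signal both scored.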

Measured: AC50

CC(C)c1cccc(C(C)C)c1N1C(=O)c2ccc(O)cc2C1=O
inactive: [2] | [6] | [7] | [14] | [15] | [17]
active: [1] 17.3 µM | [3] 5.57 µM | [4] 8.54 µM | [5] 12.8 µM | [8] 20 µM | [9] 14 µM | [10] 29.4 µM | [11] 19.5 µM | [12] 26.3 µM | [13] 9.07 µM | [16] 27.2 µM

CCCN(C1CCN(C(=O)C2CCNCC2)CC1)[C@@H]1CCc2ccc(OC)cc2C1
inactive: [1] | [2] | [3] | [4] | [5] | [7] | [18] | [8] | [9] | [10] | [11] | [12] | [19] | [13] | [14] | [20] | [15] | [16] | [17]

C=CC(=C)CCC=C(C)C
inactive: [1] | [2] | [3] | [4] | [5] | [7] | [18] | [8] | [9] | [10] | [11] | [12] | [19] | [13] | [14] | [15] | [16] | [17]

CC[C@H](C)C(=O)O[C@H]1C[C@@H](C)C=C2C=C[C@H](C)[C@H](CC[C@@H]3C[C@@H](O)CC(=O)O3)[C@H]21
inactive: [7] | [15] | [17]
active: [1] 9.87 µM | [2] 33.8 µM | [3] 28.3 µM | [4] 32.9 µM | [5] 19.9 µM | [18] 19.9 µM | [8] 27.3 µM | [9] 35.9 µM | [11] 36.3 µM | [12] 36.1 µM | [19] 34 µM | [13] 28.8 µM | [14] 32.1 µM | [20] 30.9 µM | [16] 25.6 µM

Cc1c(-c2cccnc2)c2ccccc2n1CCCCC(=O)O
inactive: [1] | [2] | [3] | [4] | [5] | [7] | [18] | [8] | [9] | [10] | [11] | [12] | [19] | [13] | [14] | [15] | [16] | [17]

CCOCCO
inactive: [1] | [2] | [3] | [4] | [5] | [7] | [8] | [9] | [10] | [11] | [12] | [19] | [13] | [14] | [20] | [15] | [16] | [17]

COCCOCCOCCOC
inactive: [1] | [2] | [3] | [4] | [5] | [7] | [8] | [9] | [10] | [11] | [12] | [19] | [13] | [14] | [20] | [15] | [16] | [17]
